In article PMC7826789 (International Journal of Molecular Sciences, 2021):

Tests used:
Conditions in all cases: Compound Concentration (nM):1000
[1] = tested on: T1, BIKE
T1 construct: gene BMP2K

[2] = tested on: BLK
[3] = tested on: BMPR1A
[4] = tested on: BMPR1B
[5] = tested on: BMPR2
[6] = tested on: BMX
[7] = tested on: BRAF(V600E)
[8] = tested on: BRAF
[9] = tested on: T2, BRK
T2 construct: gene PTK6

[10] = tested on: BRSK1
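Further: KINOMEscan scanMAX binding as percent activity remaining versus control; lower means stronger binding.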

Row | Structure (SMILES) | Percent Control [1] [%] | Percent Control [2] [%] | Percent Control [3] [%] | Percent Control [4] [%] | Percent Control [5] [%] | Percent Control [6] [%] | Percent Control [7] [%] | Percent Control [8] [%] | Percent Control [9] [%] | Percent Control [10] [%]
1 | CN(C)c1cc2c(Nc3ccc4c(cnn4Cc4ccccc4)c3)ncnc2cn1 [GW282974X] | 86 | 80 | 100 | 91 | 100 | 100 | 99 | 92 | 75 | 92
2 | COc1cc(C=NNc2ncnc3c2cnn3-c2ccccc2)ccc1O [GW513184X] | 25 | 16 | 40 | 20 | 100 | 100 | 65 | 77 | 100 | 54
3 | Cl.O=C(Nc1ccc(Oc2ccc3[nH]c(NC(=O)c4ccco4)nc3c2)cc1)Nc1cc(C(F)(F)F)ccc1F [GW683134A] | 100 | 70 | 73 | 100 | 98 | 87 | 13 | 32 | 100 | 100
4 | CN(C)CCNC(=O)Nc1ccc(N(C)c2ccnc(Nc3ccc(CS(C)(=O)=O)cc3)n2)cc1.Cl [GW830900A] | 5.1 | 93 | 100 | 52 | 100 | 98 | 100 | 100 | 96 | 90
5 | COc1cc(C)c(N(C)C(=O)CN(C)C)cc1Nc1nc(Nc2cccc(F)c2C(N)=O)c2cc[nH]c2n1 [GSK2219385] | 77 | 100 | 93 | 95 | 91 | 92 | 82 | 72 | 100 | 100
6 | Nc1ncnc2occ(-c3ccc(NC(=O)Nc4cc(C(F)(F)F)ccc4F)cc3)c12 [GW770249X] | 100 | 83 | 100 | 100 | 97 | 41 | 7 | 28 | 100 | 100
7 | COc1cccc(-c2c[nH]c3c(N/N=C/c4ccncc4)ncnc23)c1 [GW814408X] | 38 | 19 | 31 | 0.1 | 99 | 100 | 26 | 29 | 100 | 100
8 | COc1ccc2c(-c3ccnc(Nc4cccc(OC(F)(F)F)c4)n3)cnn2n1 [GW810372X] | 58 | 100 | 100 | 100 | 100 | 90 | 92 | 100 | 100 | 100
9 | CN1CCN(C(=O)c2ccc(NC(=O)Nc3ccc(N(C)c4ccnc(Nc5ccc(CS(C)(=O)=O)cc5)n4)cc3)cc2)CC1.Cl [GW830263A] | 2.4 | 87 | 32 | 1.1 | 56 | 59 | 85 | 89 | 95 | 100
10 | CCn1c(-c2nonc2N)nc2c(C#CC(C)(C)O)nc(OCCNC)cc21.Cl [GSK949675] | 75 | 96 | 89 | 89 | 100 | 100 | 100 | 100 | 100 | 100
11 | COc1cc2ncnc(Nc3ccc4c(cnn4Cc4ccccc4)c3)c2cc1OC.Cl [GW282449A] | 100 | 23 | 92 | 91 | 100 | 100 | 100 | 100 | 75 | 100
12 | COC(=O)Nc1nc2ccc(Oc3ccc(NC(=O)Nc4cc(C(F)(F)F)ccc4F)cc3)cc2s1.Cl [GW693917A] | 75 | 61 | 89 | 80 | 99 | 100 | 17 | 30 | 96 | 100
13 | Cl.O=C(O[C@H]1CN[C@H](C#Cc2cc3ncnc(Nc4ccc5c(cnn5Cc5ccccc5)c4)c3s2)C1)N1CCOCC1 [GSK200398A] | 100 | 100 | 96 | 90 | 99 | 98 | 99 | 91 | 78 | 100
14 | NS(=O)(=O)c1ccc(N/N=C2\C(=O)Nc3ccc(C(=O)NCc4ccncc4)cc32)cc1 [GW300657X] | 60 | 99 | 100 | 78 | 68 | 100 | 87 | 97 | 100 | 100
15 | CCS(=O)(=O)c1ccc(OC)c(Nc2ncc(-c3cccc(OC)c3)o2)c1 [GW580509X] | 100 | 21 | 100 | 45 | 100 | 100 | 78 | 86 | 100 | 100
16 | CC(C)COC(=O)c1ccc2c(c1)/C(=C/Nc1ccc(S(N)(=O)=O)cc1)C(=O)N2 [GW416981X] | 27 | 100 | 100 | 96 | 30 | 100 | 97 | 100 | 100 | 100
17 | COc1cc2ncn(-c3cc(O[C@H](C)c4ccccc4Cl)c(C(N)=O)s3)c2cc1OC [GSK237701A] | 1.4 | 68 | 100 | 88 | 72 | 75 | 75 | 100 | 100 | 76
18 | COc1cccc(-n2ncc3c(N/N=C/c4ccncc4)ncnc32)c1 [GW784752X] | 66 | 45 | 51 | 0.1 | 86 | 100 | 3.2 | 6.5 | 100 | 18
19 | COc1ccccc1-c1cc(/C=C2\C(=O)Nc3ncc(Br)cc32)cc(Br)c1O [GW442130X] | 100 | 63 | 86 | 85 | 97 | 100 | 68 | 78 | 100 | 98
20 | Cl.c1ccc(Cc2nc3ccc(Nc4ncnc5ccccc45)cc3[nH]2)cc1 [GR269666A] | 100 | 100 | 100 | 100 | 100 | 100 | 88 | 100 | 100 | 100

Row | Structure (SMILES) | Percent Control [1] [%] | Percent Control [2] [%] | Percent Control [3] [%] | Percent Control [4] [%] | Percent Control [5] [%] | Percent Control [6] [%] | Percent Control [7] [%] | Percent Control [8] [%] | Percent Control [9] [%] | Percent Control [10] [%]
21 | COc1cc(N2CCN(C(C)C)CC2)ccc1Nc1nc(Nc2ccc(F)cc2C(=O)NC[C@@H](O)CO)c2cc[nH]c2n1 [GSK1392956A] | 81 | 99 | 100 | 88 | 97 | 100 | 90 | 94 | 100 | 100
22 | Cc1cc(O)cc(C)c1/C=C/c1cncc(C(N)=O)c1 [GW435821X] | 100 | 59 | 64 | 4.4 | 100 | 100 | 12 | 23 | 58 | 94
23 | NS(=O)(=O)c1ccc(N/N=C2\C(=O)Nc3ccc(-c4cnco4)cc32)cc1 [GW276655] | 20 | 63 | 100 | 94 | 62 | 100 | 100 | 86 | 82 | 100
24 | Cl.O=C(Nc1ccc(Oc2ccc3[nH]c(NC(=O)c4ccccc4)nc3c2)cc1)Nc1cc(C(F)(F)F)ccc1F [GW709042A] | 100 | 98 | 98 | 94 | 100 | 94 | 34 | 58 | 100 | 100
25 | CC1=C(C(=O)Nc2ccc3[nH]ncc3c2)C(c2ccc(Cl)c(Cl)c2)CC(=O)N1 (stereo not shown) [GSK299115A] | 100 | 91 | 100 | 67 | 69 | 75 | 82 | 100 | 70 | 92
26 | COc1ccc(COc2ccc(Cc3cnc(N)nc3N)cc2OC)cc1 [GW632580X] | 94 | 78 | 100 | 92 | 94 | 100 | 91 | 100 | 100 | 100
27 | NS(=O)(=O)c1ccc(Nc2ncc(-c3ccccc3)o2)cc1 [GW572399X] | 100 | 89 | 100 | 83 | 100 | 100 | 80 | 95 | 100 | 100
28 | NS(=O)(=O)c1ccc(N/N=C2\C(=O)Nc3ccc(Cl)cc32)cc1 [GW280670X] | 100 | 100 | 100 | 100 | 100 | 100 | 92 | 100 | 100 | 100
29 | O=C(Nc1n[nH]c2nc(-c3ccc(O)cc3)c(Br)cc12)C1CC1 [SB-725317] | 63 | 92 | 98 | 69 | 100 | 100 | 5.3 | 17 | 100 | 46
30 | NS(=O)(=O)c1ccc(N/N=C2\C(=O)Nc3ccc(C(=O)NCCc4c[nH]cn4)cc32)cc1 [GW300660X] | 100 | 100 | 100 | 95 | 87 | 100 | 86 | 100 | 100 | 100
31 | C[C@@H](Oc1cc(-n2cnc3ccc(OC4CCN(C)CC4)cc32)sc1C(N)=O)c1ccccc1Cl [GSK579289A] | 19 | 94 | 72 | 67 | 78 | 98 | 82 | 95 | 77 | 64
32 | C/C(Nc1ccc(S(N)(=O)=O)cc1)=C1/C(=O)Nc2ccccc21 [GW335962X] | 100 | 100 | 99 | 97 | 84 | 86 | 86 | 100 | 95 | 91
33 | COc1ccc2cc(-c3c(-c4ccncc4)nc(-c4ccc(S(C)(=O)=O)cc4C)n3C)ccc2c1 [SB-633825] | 100 | 52 | 79 | 63 | 91 | 54 | 86 | 97 | 44 | 100
34 | COc1cc(/C=N/Nc2ncnc3[nH]ncc23)ccc1O [GW578748X] | 53 | 32 | 100 | 22 | 9.6 | 89 | 26 | 35 | 80 | 100
35 | Cl.O=S1CCN(Cc2ccc(-c3ccc4ncnc(Nc5ccc(OCc6ccccc6)c(F)c5)c4c3)o2)CC1 [GW576924A] | 100 | 100 | 100 | 100 | 100 | 100 | 65 | 79 | 100 | 100
36 | COc1ccc2[nH]c3c4[nH]c5ccc(OC)cc5c4c4c(c3c2c1)C(=O)NC4=O [GW296115X] | 76 | 71 | 100 | 56 | 93 | 99 | 89 | 86 | 81 | 10
37 | CCS(=O)(=O)c1ccc(OC)c(Nc2ncc(-c3cccc(F)c3)o2)c1 [GW621970X] | 100 | 16 | 95 | 64 | 100 | 100 | 73 | 91 | 100 | 100
38 | O=C1Nc2ccc(C(=O)c3ccco3)cc2C1=Cc1cc(Cl)c(O)c(Cl)c1 [GW406108X] | 59 | 100 | 100 | 35 | 0 | 81 | 1.2 | 4.4 | 100 | 100
39 | CCc1ccc(Oc2nccc(-c3c(-c4ccc(F)cc4)ncn3C3CCNCC3)n2)cc1 [SB-242719] | 100 | 82 | 87 | 88 | 82 | 100 | 100 | 100 | 94 | 94
40 | CC1=C(C(=O)Nc2ccc3[nH]ncc3c2)C(c2ccc3ccccc3c2)CC(=O)N1 (stereo not shown) [GSK270822A] | 100 | 35 | 100 | 43 | 75 | 78 | 80 | 100 | 80 | 100
